# Assay outcomes: PubChem, National Center for Advancing Translational Sciences (NCATS)
# In the library only some 2.5% were active in any assay of this set; here they are far more common.
# Cruzain Triton: cruzain (T. cruzi) inhibition with detergent | P25779 | 200,000 compounds, 0.43% hits | AID 1478 | purified cruzain, Z-FR-AMC fluorescence, 0.01% Triton | Potency, µM, hits mostly inhibitors; note: nearly all actives have a fitted effect of over 40% in size
# Target sequence (P25779 123-467 limits assumed): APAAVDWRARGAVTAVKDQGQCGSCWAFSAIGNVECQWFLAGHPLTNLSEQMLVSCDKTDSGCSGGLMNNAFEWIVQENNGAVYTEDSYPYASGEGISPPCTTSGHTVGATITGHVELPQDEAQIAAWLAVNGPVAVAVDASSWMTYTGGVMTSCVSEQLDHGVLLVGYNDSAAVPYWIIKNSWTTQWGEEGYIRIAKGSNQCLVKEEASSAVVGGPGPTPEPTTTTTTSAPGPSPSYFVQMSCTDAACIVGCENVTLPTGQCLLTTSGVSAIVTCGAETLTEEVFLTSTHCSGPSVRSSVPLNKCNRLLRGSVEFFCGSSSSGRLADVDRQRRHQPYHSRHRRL
#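 Detergent-containing arm of a paired screen for aggregation-based inhibition: 0.01% Triton X-100 present. Cruzain at 1.5 nM cleaved 2 uM Z-FR-AMC at pH 5.5 with 5 mM DTT; AMC fluorescence gain over 60 s measured activity.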
# Cruzain inh noDet: blocks cruzain activity in detergent-free assay; Potency, µM, most hits filed as inhibitors; P25779; purified cruzain, Z-FR-AMC fluorescence, no detergent; 200,000 compounds, 2.3% hits; note: nearly all actives have a fitted effect of over 40% in size
#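 Detergent-free condition (0.00005% Triton X-100) in acetate buffer pH 5.5 with DTT. 1.5 nM enzyme and compound were pre-mixed 15 min, then 2 uM Z-FR-AMC substrate added; reaction progress from fluorescence change between first and third reads (60 s).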
# A number is an active result; n = inactive; u = inconclusive; x = not tested or not shown. Calls come from the whole dose curve; as a rule, active = well fitted curve in the direction sought with a large enough effect; inconclusive = small, poorly fitted or top-dose-only effect, or another doubt; inactive = no such curve, though single readings can be large; an effect the other way counts as inactive or inconclusive.
SMILES,Cruzain Triton,Cruzain inh noDet
O=C(Nc1nnc(CCc2ccccc2)s1)c1cccs1,n,u
OCCCc1nc2ccccc2n1CCCCOc1ccccc1,n,n
CCCCN(CC)CCNC(=O)CCn1cnc2onc(-c3ccc(F)cc3)c2c1=O,n,n
Cc1cc(C)cc(NC(=O)C2CCCN(c3cnccn3)C2)c1 (stereo unspecified),n,n
CCOc1ccc(OCC)c(NC(=O)CN(C)S(=O)(=O)c2ccc3[nH]c(=O)oc3c2)c1,n,n
COc1cccc(OCc2cc(/C=N/NC(=O)c3ccn[nH]3)ccc2OC)c1,n,n
COc1cccc(NC(=O)CSc2nc3c(c(-c4ccco4)c2C#N)CCCC3)c1,n,6.3µM
O=C(C#Cc1cccc([N+](=O)[O-])c1)c1ccccc1,8.91µM,n
CCN(c1cccc(C)c1)S(=O)(=O)c1cc(Br)cc2c1N(C(C)=O)C(C)C2 (stereo unspecified),n,u
O=C1c2cccc3c(N4CCOCC4)c([N+](=O)[O-])cc(c23)C(=O)N1c1cccc2ccccc12,n,13µM
COc1cccc(CNC(=O)CSC2=Nc3ccccc3N=C(c3ccc(F)cc3)C2)c1,n,n
Oc1nc(Nc2cccc(Cl)c2)sc1/C=C1\C=Nc2ccccc21,n,u
CCC1CCCCN1c1ccc([N+](=O)[O-])cc1/C=N/NC(=O)Cn1c2ccccc2c(=O)c2ccccc21 (stereo unspecified),n,6.31µM
O=c1c2ccccc2[nH]c(=S)n1Cc1cccs1,n,25.1µM
COc1ccc(Nc2ccc3cc(S(=O)(=O)N4CCCC4)ccc3n2)cc1OC,n,n
CCc1nnc(NC(=O)CSc2nc(-c3ccccc3)cc(-c3ccc(OC)cc3)c2C#N)s1,n,13µM
Cc1ccc2c(CC(=O)NCc3ccccc3)coc2c1C,n,n
O=C(NCCCO)Nc1ccc2nc(-c3ccco3)c(-c3ccco3)nc2c1,13µM,7.9µM
Cc1ccc(C2=NN(CC(=O)NCCCN(CC(C)C)CC(C)C)C(=O)CC2)cc1,n,n
Cc1ccc(C)c(NC(=O)C2CCCN(S(=O)(=O)c3cccc4nsnc34)C2)c1 (stereo unspecified),n,n
O=C1N=C(N2CCOCC2)S/C1=C\c1ccc(-c2ccccc2Cl)o1,n,32µM
Cc1ccc(Cn2ccc(NC(=O)c3cc4nc5c(c(C(F)(F)F)n4n3)CCc3ccccc3-5)n2)cc1,n,n
Nc1ccc(O)c(-c2nc3ccccc3s2)c1,n,3.2µM
Cc1cc(C(=O)NCC(=O)OC(C(=O)Nc2cc(C(F)(F)F)ccc2Cl)c2ccccc2)ccc1[N+](=O)[O-] (stereo unspecified),4.5µM,32µM
Cc1cc(C)n2nc(-c3cccnc3)nc2n1,n,n
SMILES,Cruzain Triton,Cruzain inh noDet
COc1cccc(/C=N/NC(=O)c2cccc([N+](=O)[O-])c2)c1OS(=O)(=O)c1ccccc1,n,n
COc1ccccc1C(=O)NCCc1nc2ccccc2n1C,u,10µM
Cc1ccc(N=C2NC(=O)/C(=C/c3cn(C)c4ccccc34)S2)cc1C,n,12.6µM
CCCCOc1ccc(C(=O)NCCc2sc3nc(-c4ccc(OC)cc4)nn3c2C)cc1,n,n
CCCCC/C=C\C/C=C\C/C=C\C/C=C\CCCCCC(=O)NCC(=O)O,n,n
C/C=C\C[C@@H](C)[C@@H](O)[C@H]1C(=O)N[C@@H](CC)C(=O)N(C)CC(=O)N(C)[C@@H](CC(C)C)C(=O)N[C@@H](C(C)C)C(=O)N(C)[C@@H](CC(C)C)C(=O)N[C@@H](C)C(=O)N[C@H](C)C(=O)N(C)[C@@H](CC(C)C)C(=O)N(C)[C@@H](CC(C)C)C(=O)N(C)[C@@H](C(C)C)C(=O)N1C,n,x
N#Cc1ccc(CS(=O)(=O)c2ccccc2)cc1,n,n
Cc1noc(Cn2c(=O)c3cc4c(cc3n(CC(=O)Nc3ccc(C(C)C)cc3)c2=O)OCO4)n1,n,n
CCc1ccc(CN2C(=O)c3ccccc3C2C(=O)NCCc2ccc(OC)c(OC)c2)cc1 (stereo unspecified),n,u
Cc1cccc2sc(N(Cc3cccnc3)C(=O)c3cccs3)nc12,n,n
Cn1cc(/C=C2/SC(=O)N(c3ccccc3)C2=O)c2ccccc21,n,u
O=C(Cn1cnc2c(cnn2-c2ccc(F)cc2)c1=O)NCC1CCCO1 (stereo unspecified),n,n
COc1ccc(C)cc1NC(=O)C(NS(=O)(=O)c1cccs1)c1ccccc1 (stereo unspecified),n,n
Oc1cccc(Nc2nc(NCC3CCCO3)c3ccccc3n2)c1 (stereo unspecified),18µM,13µM
CCCCn1c(CCNC(=O)c2cccs2)nc2ccccc21,n,10µM
CCC(SC1=N/C(=C/c2ccccc2)C(=O)N1c1ccccc1)C(=O)Nc1cc(C)on1 (stereo unspecified),n,32µM
CCc1cccc(C)c1NC(=O)c1cc(S(=O)(=O)N(C)Cc2ccccc2)ccc1F,n,n
CCCCCCCCCCCCCCCCCC(=O)NCC(COP(=O)([O-])OCC[N+](C)(C)C)OCC (stereo unspecified),n,u
O=C(Nc1cccc(C(F)(F)F)c1)Nc1ccc(N2CCCC2)c(S(=O)(=O)Nc2ccccc2Cl)c1,n,6.31µM
COc1ccc(NC(=O)Cn2cc(S(=O)(=O)c3ccc(C)cc3)c(=O)c3ccccc32)cc1OC,n,u
COc1ccccc1OCc1nnc(SCC(=O)Nc2ccc(C)cc2)n1C,n,n
CCc1ccc(NC(=O)CSc2nc(C)c(C(=O)Nc3ccc(Cl)cc3)c(-c3ccc(OC)cc3)c2C#N)cc1,n,7.9µM
Cc1cccc(NC(=O)C2CCCN2S(=O)(=O)c2ccc3nc(-c4ccccc4)[nH]c3c2)c1 (stereo unspecified),n,n
COc1ccccc1NS(=O)(=O)c1cc(NC(=O)Nc2ccc(Cl)cc2Cl)ccc1N1CCCCC1,n,5.01µM
COc1ccccc1Nc1nn2c(=O)c3ccc(C(=O)NCCc4ccccc4)cc3nc2s1,n,n
SMILES,Cruzain Triton,Cruzain inh noDet
C/C(=N/Nc1nc(C)cc(=O)[nH]1)C(=O)O,n,n
Cc1cc(NC(=O)CC2CCCC2)n(-c2nc3ccccc3[nH]2)n1,n,n
O=C(Nc1nnc(COc2ccc(F)cc2)s1)c1cccs1,n,25µM
N#Cc1c(-c2ccccc2)cc(C2CC2)nc1SCC(=O)c1cccs1,n,u
Oc1ccc(N=C/C=C/c2cccc(Br)c2)cc1-c1nc2ccccc2s1,n,20µM
Cc1nn(-c2ccccc2)c(Cl)c1/C=N/Nc1ccc(S(=O)(=O)Nc2ccccc2C(=O)O)cc1[N+](=O)[O-],14.1µM,u
Cc1cc2ccc(OC(=O)c3ccc(N=C(N)N)cc3)cc2oc1=O,n,n
Clc1ccc2c(NC3CCC(N4CCCCC4)CC3)ccnc2c1 (stereo unspecified),n,n
COC(=O)c1nn(-c2ccccc2)c2nnc(Cc3ccc(C)cc3)c(=O)n12,n,n
CCC(C)n1c(=O)c2sccc2n2c(CCCC(=O)Nc3ccc(F)cc3)nnc12 (stereo unspecified),n,n
O=C(Cn1c(=O)n(-c2ccc(Cl)cc2)c(=O)c2sc3ccccc3c21)NC1CCCCC1,n,n
CCc1nn2c(=O)cc(COC(=O)c3ccccc3NC(=O)c3cccs3)nc2s1,n,n
COc1ccc(-c2csc(N3C(=N)SCC3=O)n2)cc1,n,u
COc1ccc2[nH]c(=O)c(CN(C3CCCCC3)C(c3nnnn3Cc3ccco3)C(C)C)cc2c1 (stereo unspecified),n,u
O=C1N/C(=C/c2cccn2-c2ccc(F)cc2)C(=O)N1Cc1ccccc1F,n,u
Cc1nn(C)c2c1c(C(F)(F)F)cc(=O)n2CC(=O)NCc1ccccc1Cl,n,n
O=C(Cn1cnc2c(cnn2-c2ccc(Cl)cc2)c1=O)NCCc1ccccc1,n,25.1µM
COc1ccc2nc(-c3ccc(N)cc3)[nH]c2c1,28.2µM,10µM
CCC(c1nnnn1Cc1ccco1)N(Cc1ccccc1OC)Cc1cc2cc(C)ccc2[nH]c1=O (stereo unspecified),n,n
Cc1ccc2oc(C(=O)Nc3nc(-c4ccc(F)cc4)ns3)c(C)c2c1,n,n
